Laboratory results from PubChem BioAssay AID463195 (Sanford-Burnham Center for Chemical Genomics, 2010).
Among all 330,000 compounds or so, about 4,600 (1.4%) were called active. The sample as a whole holds a higher share of actives than the screen did. A number with no mark means an inactive call.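 How the source made its calls: active means inhibition of 40% or more at the single tested concentration; inactive means the rest.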

Assay: wild-type TIM10 yeast growth inhibition – luminescence, uHTS, counter-screen for tim10-1 yeast inhibitor project, primary screen (AID 463195);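 further: wild-type TIM10 isogenic control strain grown at permissive 25 °C; 0% = DMSO yeast wells and 100% = minimal medium wells without yeast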
Conditions: S. cerevisiae TIM10 strain growth, BacTiter-Glo luminescence, 24 h; at 10 µM; stronger effect = higher value

In order of falling inhibition:
1. Cc1cc(OCCCC(=O)NCCN2C(=O)S/C(=C\c3cccnc3)C2=O)ccc1Cl  38.4%
2. CN(C)CCCN(C(=O)c1ccc(S(=O)(=O)N2CCCCCC2)cc1)c1nc2ccc(Br)cc2s1  34.5%
3. Cc1ccc(C)c(NC(=O)C2Cc3ccccc3CN2C(=O)OCc2ccccc2)c1 (stereo not drawn)  27.9%
4. COc1ccc(NC(=O)/C(C#N)=C\c2cc(OC)c(OCc3ccc(C(=O)O)cc3)cc2Br)cc1  26.4%
5. Cc1onc(-c2ccccc2Cl)c1C(=O)OCC(=O)c1ccccc1  23.4%
6. COCCOC(=O)C1=C(C)N=c2s/c(=C\c3cccs3)c(=O)n2C1c1cccs1 (stereo not drawn)  21.4%
7. COc1ccc(C(=O)ON=C2c3ccccc3-c3ccccc32)cc1OC  18%
8. CCOc1ccc(N(CC(=O)NCC2CCCO2)S(=O)(=O)c2ccc(C)cc2)cc1 (stereo not drawn)  16.8%
9. CCOC(=O)[C@@H]1[C@H]2COc3ccc(Br)cc3[C@H]2N2C(=O)N(c3ccc(C)cc3)C(=O)[C@@]12C  13.9%
10. COc1ccc(Nc2oc(-c3ccccc3Cl)nc2C#N)cc1  13.8%
11. Cc1[nH]c2ccccc2c1C(=O)CSCC(=O)O  13.1%
12. CC(=O)Nc1ccc(CC#N)cc1  12.5%
13. N#Cc1cccc(CN2CCC(=O)N([C@H](CO)c3ccccc3)CC2)c1  12.1%
14. Cc1ccc(Nc2nc(-c3ccc(O)cc3O)cs2)nc1  11.7%
15. CN(C)CCCN(C(=O)c1ccc(S(=O)(=O)N2CCCCCC2)cc1)c1nc2cc3c(cc2s1)OCCO3  11.4%
16. CCOc1ccc2nc(N(CCCN(C)C)C(=O)c3ccc(C(=O)c4ccccc4)cc3)sc2c1  11.2%
17. CC(C)CCn1c(=O)c2c(nc3n2CCCN3Cc2ccccc2)n(C)c1=O  11.2%
18. Cc1ccc(N(CC(=O)NCC2CCCO2)C(=O)CNS(=O)(=O)c2ccc(Cl)cc2)cc1 (stereo not drawn)  11.1%
19. COc1ccc(CN2CCNC(=O)C2CC(=O)N(C)Cc2ccccn2)cc1OC (stereo not drawn)  10.2%
20. COc1ccccc1CNC(=O)COc1ccc(C)nc1[N+](=O)[O-]  9.85%
21. CCOC(=O)C1=C(CSc2nccn2C)NC(=O)NC1c1ccc(OC)cc1 (stereo not drawn)  9.58%
22. COc1ccc(Cc2nnc(N/N=C/c3ccccc3O)[nH]c2=O)cc1OC  9.37%
23. COC(C[C@H](O)CC(=O)[C@@H](C)OCc1ccccc1)OC  8.38%
24. CSc1ccccc1NC(=O)c1cc(C2CC2)on1  7.03%
25. CC(=O)Nc1ccc(S(=O)(=O)NCC(=O)OCc2cc(=O)oc3ccc4ccccc4c23)cc1  6.88%
26. C=CCO/N=C/C1=C(O)C(C(=O)OC)C(C)(C)CC1=O (stereo not drawn)  6.77%
27. CCCCC1S/C(=N/N=C/c2cccs2)NC1=O (stereo not drawn)  5.03%
28. CCCC1(C(=O)OCC)NC(c2ccc(N(C)C)cc2)C2C(=O)N(c3ccc4c(c3)OCCO4)C(=O)C21 (stereo not drawn)  4.95%
29. O=C(CN1CCN(C2CCCCC2)CC1)Nc1ccccc1N1CCCCC1  4.11%
30. CC(OC(=O)c1cc2ccccc2o1)C(=O)Nc1ccc(N2CCOCC2)cc1 (stereo not drawn)  3.94%
31. CC(C)c1ccc2c(c1)c(SC(C)(C)C)c(CC(C)(C)C(=O)O)n2Cc1ccc(Cl)cc1  3.33%
32. O=C(Nc1cccnc1Cl)c1cc(-c2ccccc2O)on1  3.29%
33. O=C(NCCN1C(=O)S/C(=C\c2cccnc2)C1=O)c1ccc(S(=O)(=O)N2CCCC2)cc1  2.86%
34. Cc1cc(C(F)(F)F)nc(SCC(=O)Nc2nccs2)n1  2.33%
35. C=CCSc1nnc(N2C(=O)C(O)=C(C(=O)c3ccco3)C2c2ccc(F)cc2)s1 (stereo not drawn)  1.92%
36. CC(c1ccccc1)n1c(NCCCn2ccnc2)nc2c1c(=O)[nH]c(=O)n2C (stereo not drawn)  1.78%
37. COc1ccc(Cl)cc1N(CC(=O)N1CCCCC1)S(C)(=O)=O  1.46%
38. Cc1ccc(NC(=O)c2cc(-c3ccccc3O)n[nH]2)cc1C  0.905%
39. CCC1(CC)NC(=O)N(Cc2nc3ccccc3s2)C1=O  0.882%
40. Cc1ccc(NC(=O)CN(C)C(=O)Cn2nnc(-c3ccccc3)n2)cc1  0.534%
41. CCOC(=O)C1(C)NC(c2ccco2)C2C(=O)N(c3ccccc3)C(=O)C21 (stereo not drawn)  -0.047%
42. COC(=O)[C@@H]1CC[C@H](C)[C@@H](c2ccc(C)cc2)N1C(=O)c1ccc(/C=N/O[C@H](C)c2cn([C@@H]3COC[C@H]3O)nn2)cc1  -0.068%
43. Cc1cc(NCc2ccco2)n2c(nc3ccccc32)c1C#N  -0.142%
44. O=C(CN1CCN(C(=O)c2cccc(F)c2)CC1)Nc1ccccc1F  -0.2%
45. Cc1ccc2[nH]c3c(=O)n(CC(=O)NCCc4ccc(Cl)cc4)ncc3c2c1  -0.819%
46. Cc1ccc(NC(=O)C2CCCN2C(=O)OCc2ccccc2)cc1C (stereo not drawn)  -1.12%
47. CN(C)C(=O)CCc1ccc2c3c([nH]c2c1)[C@]1(CCc2ccccc2)[C@@H](C(=O)N2CCCCC2)C[C@H](CC(=O)NCCC2=CCCCC2)C(=O)N1CC3  -1.38%
48. O=[N+]([O-])c1cc([N+](=O)[O-])c(Oc2cc(F)cc(F)c2F)cc1NN1CCCCC1  -1.5%
49. CC(=O)N1CCN(CC(=O)Nc2ccc(C)c(F)c2)CC1  -1.66%
50. CCn1c(=O)c2ccccc2n(CC(=O)N2CCCc3ccccc32)c1=O  -2.71%
51. Cc1ccc(C(C)C)cc1OCC(=O)Nc1ccccc1N1CCCC1  -2.85%
52. COc1cccc(N2CC(NS(=O)(=O)c3ccc(Cl)cc3)CC2=O)c1 (stereo not drawn)  -3.31%
53. Cc1csc(=O)n1CC(=O)Nc1ccc(S(C)(=O)=O)cc1  -3.37%
54. COc1cc(NC(=O)C2CC(c3ccccc3O)=NO2)c(OC)cc1Cl (stereo not drawn)  -3.49%
55. O=C(Nc1ccncc1)c1cc2ccccc2o1  -3.62%
56. CCCN(CCC)C(=S)Nc1cc(C(=O)OC)ccc1C(=O)OC  -3.94%
57. COc1ccc(CNC(=O)CCn2cccc2)cc1  -5.68%
58. O=C(NC1CC1)C(Cc1ccccc1)NS(=O)(=O)c1ccccc1F (stereo not drawn)  -6.34%
59. CCC(C)Cn1c(O)cc2nn(-c3nc4ccccc4s3)c(=O)c-2c1C (stereo not drawn)  -6.61%
60. CCOc1ccc(N2C(=O)Nc3ccccc3C2(O)C(=O)NCc2ccco2)cc1 (stereo not drawn)  -6.83%
61. COc1ccc(C/C(N)=N/OC(=O)c2ccco2)cc1OC  -7.79%
62. CN(CC(=O)Nc1ccc(Cl)cc1)C(=O)CNC(=O)c1ccc2ccccc2c1  -7.81%
63. N/C(=N\OC(=O)N1c2ccccc2Sc2ccccc21)c1ccc(Br)cc1  -9.5%
64. Cc1cccc(NC(=O)CCn2c(=O)oc3ccccc32)c1  -10%
65. Cc1nn(Cc2ccc(F)cc2)c(C)c1NC(=O)c1cccnc1Cl  -10.4%
66. N/C(=N/O)c1cccn1Cc1ccccc1[N+](=O)[O-]  -10.5%
67. CCN(CC)CCN(C(=O)c1ccc(N2C(=O)CCC2=O)cc1)c1nc2cc3c(cc2s1)OCO3  -10.9%
68. COC(C[C@@H]1O[C@@H]1C(=O)[C@H](C)OCc1ccccc1)OC  -11%
69. COc1ccc(S(=O)(=O)N(CC(=O)N/N=C/c2ccc(C(=O)O)cc2)Cc2ccccc2)cc1OC  -21.2%
70. Cn1cnnc1SCC(=O)Nc1ccc(N2CCOCC2)cc1  -21.6%

For `CN1CCN(c2ccccc2NC(=O)COc2ccc(C3CCCCC3)cc2)CC1`, the inhibition was 40.4% (active).
In the case of `COc1ccc(CNC(=O)/C(C#N)=C/c2cccc(OC)c2OC)cc1`, the inhibition is reported as 70.4% (active).
With `O=c1oc2ccccc2cc1-c1csc(Nc2ccc(O)cc2)n1` the inhibition was 43.9% (active).
With `N/C(=N\OC(=O)Cc1ccccc1[N+](=O)[O-])c1ccc(Br)cc1` the inhibition was 57.9% (active).
In the case of `CC[C@@H]1Cc2cc(O)ccc2C2=C1c1ccc(O)cc1C[C@H]2CC`, the inhibition is reported as 58.9% (active).
With `CCN(CC)CCN(C(=O)c1ccc(S(=O)(=O)N2CCOCC2)cc1)c1nc2cc3c(cc2s1)OCCO3` the inhibition was 41% (active).
With `CCCCC1(C(=O)OCC)NC(c2ccc(O)cc2)C2C(=O)N(c3ccccc3)C(=O)C21` (stereo not drawn) the inhibition was 58.8% (active).
In the case of `CC(=NCc1ccco1)c1c(C(F)(F)F)[nH]n(-c2nc3ccccc3s2)c1=O`, the inhibition is reported as 50.6% (active).
In the case of `COC(C/C=C/C(=O)[C@@H](C)OCc1ccccc1)OC`, the inhibition is reported as 50.1% (active).
With `CN(C)CCCN(C(=O)c1ccc(S(=O)(=O)N2CCCc3ccccc32)cc1)c1nc2ccc(F)cc2s1` the inhibition was 40.9% (active).
In the case of `Cc1ccccc1-c1nc(C#N)c(NCc2ccco2)o1`, the inhibition is reported as 46.8% (active).
With `Cc1nn(Cc2ccc(Cl)c(Cl)c2)c(C)c1NC(=O)c1cc(C2CC2)on1` the inhibition was 43% (active).
With `O=C(NCCN1C(=O)S/C(=C\c2cccnc2)C1=O)c1cccc(OC(F)F)c1` the inhibition was 43.2% (active).
With `CCc1sc(C(=O)N2CCN(CC(=O)Nc3cccc(F)c3)CC2)cc1C` the inhibition was 60.2% (active).
For `CCOC(=O)C1=C(C)N=c2s/c(=C\C(=O)OC)c(=O)n2C1c1ccc(OC)cc1` (stereo not drawn), the inhibition was 61.5% (active).
In the case of `Cc1[nH]c2ccccc2c1C(=O)COC(=O)c1c(-c2ccccc2)noc1C`, the inhibition is reported as 48.3% (active).
With `COc1ccc(C(=O)O/N=C(\N)Cc2ccc(Cl)cc2Cl)cc1OC` the inhibition was 85.8% (active).
In the case of `Oc1ccccc1-c1cc(-c2ccc(Cl)cc2)n[nH]1`, the inhibition is reported as 53.8% (active).
